Positions count from the first letter of the chain named. The full ranking holds about 24,000 sequences; the median of “enrichment r” is about 0.99, and the highest 2% start at about 3.7. The sample as a whole holds a higher share of the highest values than the screen did.
T1: UNK ZnF1-3 (human, UniProt Q9C0B0 31-174)
T1 sequence: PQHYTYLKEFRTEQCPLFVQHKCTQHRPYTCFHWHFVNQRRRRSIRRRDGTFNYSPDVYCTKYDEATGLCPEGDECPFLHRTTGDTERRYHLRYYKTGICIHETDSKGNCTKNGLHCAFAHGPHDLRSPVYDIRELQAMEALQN

B1: 75522086_75522670_732_CDS_ENSMUSG00000026213_ENSMUST00000113553|mouse|control|control (ssRNA)
RNA: GGGAGUUCUACAGUCCGACGAUCCAGGAGACGCAGGGAGCUGUCUAAGCUCCUGAGCGCAUUGUAGCUGAAGUCGGCAGAAAGCAAGGCUAGCCAGGGGAGGGCAGAGCAGAGAUCCCCACCACAGGCUGACAAGAGCUCCUCCAACAGAGGAUUGAGCAUCA
B2: chr1:244855233:244855234:+_ENSG00000121644_ENST00000302550|hu_mus|hu_hu_hu_mus_True|28_88 (ssRNA)
RNA: GGGAGUUCUACAGUCCGACGAUCCAUCAGAUGGUAGGCGUUGCCCUUGUAUUCUUUCCCCAGUUCUUCUACAAUUUUCUCUAUAUCAUCUUCUAGAAAGUCCGUACUCCCUAAAACAACAGCUUCUUUAAAUUUAAAUGUUUCCAACAGAGGAUUGAGCAUCA
B3: chr7:118222036:118222037:-_ENSMUSG00000005610_ENSMUST00000162415|mus_mus|FALSE|FALSE (ssRNA)
RNA: GGGAGUUCUACAGUCCGACGAUCAUCAAAGUUUGGUGCAUCUUCUGCCAAUCGCAGACAUAGCUGAGCAUACAGCGAGCUAUACUUUGGCUCUUCUAAGGCUUUGUCCACAAUCAGCAGUAUGACCCCUUUAAGGAUGAGUUUCAACAGAGGAUUGAGCAUCA
B4: chr15:25293464:25293465:-_ENSMUSG00000045763_ENSMUST00000058845|mus_mus|motif|central (ssRNA)
RNA: GGGAGUUCUACAGUCCGACGAUCAAAAAUAUCUGGAGAGGAAAAAUGGAGGGUUGGCAUUGAGAUACAUGUGGACAAGCGGAGUGGGCUCCGUCUGAAAGUUGGCAUUCAUCCACGAACGUUUAAAAAAAUACCAAAAAAAUUCAACAGAGGAUUGAGCAUCA
B5: chr15:25293464:25293465:-_ENSMUSG00000045763_ENSMUST00000058845|mus_hu|FALSE|FALSE (ssRNA)
RNA: GGGAGUUCUACAGUCCGACGAUCAAAAAUAUCUGGAGAGGAAGAAUGGAGGAUUGGCAUUGAGAUCCAUGUGGACAAGCUAAGUGGGCUCUGUCUGAAAGCUGGCAUUCAUCCACAACAUUAAAAAAAUAUCAAAAUAAGAAACAACAGAGGAUUGAGCAUCA
B6: chr9:122046571:122046572:+_ENSMUSG00000038145_ENSMUST00000120173|mus_mus|FALSE|FALSE (ssRNA)
RNA: GGGAGUUCUACAGUCCGACGAUCCUGAAAUUUGUUGCUGAAGCCAAAGUCUGUCAACUUCACAAGACCUUGUUUUUCAAAAAAGACUACAUUCUCUGGUUUCAAGUCUCUGUGGACCACAUGGAGUUUAUGGCAAUAAGAUAUCAACAGAGGAUUGAGCAUCA
B7: chr1:46159212:46159213:+_ENSG00000159596_ENST00000372025|hu_mus|hu_hu_hu_mus_True|38_58 (ssRNA)
RNA: GGGAGUUCUACAGUCCGACGAUCUCUGAUCCCUCCCAAGAAAGCUAGGAAACCGGCUCCAUAAGCCAUCUGAGUGAAAGCUAAUAUGGGGAUAUAAGUUUUUGUCAUUACCAUGAGAAGUGGGGGAGCAGUAAAGGGGAUUAACAACAGAGGAUUGAGCAUCA
B8: chr18:38477064:38477065:+_ENSMUSG00000060450_ENSMUST00000072376|mus_hu|motif|central (ssRNA)
RNA: GGGAGUUCUACAGUCCGACGAUCUGCAGAUAUAAUUCAAGAACAUUCAGCUUGGGAAUAUAUUAAGCUUUCUCCGGUUCCAGCAGAGGAAAUAAAAACAUGUGUUCCUGGAAUUAAUAUUAAAAUCAUCCUUACAAACAGAAGCAACAGAGGAUUGAGCAUCA
B9: chr15:25293464:25293465:-_ENSMUSG00000045763_ENSMUST00000058845|mus_hu|motif|central (ssRNA)
RNA: B5 RNA with U80G, A81G
B10: chr5:128448638:128448639:+_ENSG00000066583_ENST00000173527|hu_mus|hu_hu_hu_mus_False|8_98 (ssRNA)
RNA: GGGAGUUCUACAGUCCGACGAUCGGCACUCGCCUUAAUUAGAUUCUGAAUUUCCUUGAACUUCGGGUGGUCUUUGUCAGCCACCAGCUGUAGGAGGACAGCCUCACUAGUGGUCACGAUGAUCCCAGUUCGAGCGAGACGCUCCAACAGAGGAUUGAGCAUCA
B11: chr12:39763582:39763583:-_ENSG00000139116_ENST00000544797|hu_mus|hu_hu_hu_mus_False|1_28 (ssRNA)
RNA: GGGAGUUCUACAGUCCGACGAUCCUCUAGGAACUGGGCAUUCACUUUGAAUUCAGGAGGGGGCAGCCCGUUUUUAAUCGCUGAGGUCUUUUUCUCAUCAAUACUCUUAAAAAGGUGUCUAACAGCACGAGAGAUGAUACCCAGCAACAGAGGAUUGAGCAUCA
B12: chr1:153198750:153198751:+_ENSMUSG00000023150_ENSMUST00000023918|perfect_dup|FALSE|FALSE (ssRNA)
RNA: GGGAGUUCUACAGUCCGACGAUCUUCUGGAUUGAGAUCAUCAAAUUUAACGUGAGAAAUUCCAUGAGGAUCACUAUCACUAUUAAAGAUUUCAAAUAAAUAGGGACUGCAGCAAGCUAGCACUGCUCUGUGUGCUAACAUUUCCAACAGAGGAUUGAGCAUCA
B13: chr1:153198750:153198751:+_ENSMUSG00000023150_ENSMUST00000023918|perfect_dup|FALSE|FALSE (ssRNA)
RNA: GGGAGUUCUACAGUCCGACGAUCUUCUGGAUUGAGAUCAUCCAACUUCACAUGAGAAACUCCAUGAGGGUCACUGUCACUAUUGAAGAUUUCAAAUAGAUAGGGGCUACAGCAAGCCAGGACUGCCCUGUGUGCUAGCAUCUCCAACAGAGGAUUGAGCAUCA
B14: chr3:100366718:100366719:-_ENSMUSG00000008763_ENSMUST00000008907|mus_hu|FALSE|FALSE (ssRNA)
RNA: GGGAGUUCUACAGUCCGACGAUCAUUCUUAAAGAAAAAUCUAUUAUCUGUUAGCAUGAUUGGAGCACUGCAAUGUAUAUGCUAGUAAUAUGGUGUGUAAUUUCACAAGCAAUUUUAUGAGUUCUGCAAUUGCUAGGCUCAAACCAACAGAGGAUUGAGCAUCA
B15: chr8:86505109:86505110:+_ENSMUSG00000005469_ENSMUST00000005606|mus_mus|motif|central (ssRNA)
RNA: GGGAGUUCUACAGUCCGACGAUCCUUGUGCUUCACCAGCAUCACUCGCCCAAAGGAGCCGGUGCCAAGGGUCUUGAUUCGGUCAAACUGAUCCAACUGGGCUGUAUUCUGAGAAGGGGUCUCCCAUUUUUUCAGGAAAUCUUCCAACAGAGGAUUGAGCAUCA
B16: chr15:74751088:74751089:-_ENSG00000138629_ENST00000361351|perfect_dup|FALSE|FALSE (ssRNA)
RNA: GGGAGUUCUACAGUCCGACGAUCCGGGUCUGGAACAGAUUCCUGGAGCUUGCCAGCAAUAAGCUGCUUCAGAAAUGAAAUGCUAUAGCCCCCUAGGGAAUAUUCUCCCAGUUCUGUCUCUGGCAACUGAAGAAUAGAUUUUGGCAACAGAGGAUUGAGCAUCA

These binders were tested against T1, UNK ZnF1-3 (assay: nsRBNS (natural sequence RNA bind-n-seq); RBNS binding buffer (assumed for nsRBNS): 25 mM Tris pH 7.5, 150 mM KCl, 3 mM MgCl2, 0.01% Triton X-100, 500 ug/ml BSA, 20 U/ml SUPERase-In, 4 C; UNK is unkempt and MSI1 is Musashi-1; names of the RNAs are library labels; protein concentration not given here; high values mean tight binding).

Binder	binding signal
B1	1.21 enrichment R
B2	1.19 enrichment R
B3	0.544 enrichment R
B4	3.28 enrichment R
B5	15.3 enrichment R
B6	0.833 enrichment R
B7	1.29 enrichment R
B8	2.14 enrichment R
B9	8.1 enrichment R
B10	0.656 enrichment R
B11	1.45 enrichment R
B12	5.29 enrichment R
B13	5.29 enrichment R
B14	0.664 enrichment R
B15	1.11 enrichment R
B16	1.14 enrichment R

Source: article PMC12136788
